Laboratory results from publication PMC7826789 (International Journal of Molecular Sciences, 2021).

tested on: SYK; conditions: Compound Concentration (nM):1000
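Also: KINOMEscan scanMAX binding as percent activity remaining versus control; lower means stronger binding.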

Row | Structure (SMILES) | Percent Control
1 | CN(C)c1cc2c(Nc3ccc4c(cnn4Cc4ccccc4)c3)ncnc2cn1 [GW282974X] | 100%
2 | Cl.O=S1CCN(Cc2ccc(-c3ccc4ncnc(Nc5ccc(OCc6ccccc6)c(F)c5)c4c3)o2)CC1 [GW576924A] | 100%
3 | CCc1ccc(Oc2nccc(-c3c(-c4ccc(F)cc4)ncn3C3CCNCC3)n2)cc1 [SB-242719] | 85%
4 | Nc1ncnc2occ(-c3ccc(NC(=O)Nc4cc(C(F)(F)F)ccc4F)cc3)c12 [GW770249X] | 38%
5 | Cl.O=C(O[C@H]1CN[C@H](C#Cc2cc3ncnc(Nc4ccc5c(cnn5Cc5ccccc5)c4)c3s2)C1)N1CCOCC1 [GSK200398A] | 91%
6 | Cl.c1ccc(Cc2nc3ccc(Nc4ncnc5ccccc45)cc3[nH]2)cc1 [GR269666A] | 100%
7 | COc1ccc2c(-c3ccnc(Nc4cccc(OC(F)(F)F)c4)n3)cnn2n1 [GW810372X] | 83%
8 | COc1cccc(-c2c[nH]c3c(N/N=C/c4ccncc4)ncnc23)c1 [GW814408X] | 72%
9 | CCn1c(-c2nonc2N)nc2c(C#CC(C)(C)O)nc(OCCNC)cc21.Cl [GSK949675] | 100%
10 | NS(=O)(=O)c1ccc(Nc2ncc(-c3ccccc3)o2)cc1 [GW572399X] | 93%
11 | COc1ccc(COc2ccc(Cc3cnc(N)nc3N)cc2OC)cc1 [GW632580X] | 100%
12 | CC(C)COC(=O)c1ccc2c(c1)/C(=C/Nc1ccc(S(N)(=O)=O)cc1)C(=O)N2 [GW416981X] | 100%
